Measurements taken from PubChem BioAssay (EPA / NIEHS).
Inconclusive results are not listed. Active and inactive are the calls of the source. Rule for the calls: active = hit-call score of the fitted dose curve at least 0.9, where 1 is the maximum; inconclusive = response in the unintended direction; inactive = score below 0.9.

Assays:
[1] = target: human Peroxisome Proliferator-activated Receptor delta (PPARd), PPARD (gene 5467) (UniProt Q03181); experiment: ATG_PPARd_TRANS: Attagene TRANS-FACTORIAL HepG2 Assay for human Peroxisome Proliferator-activated Receptor delta (PPARd) (AID 2283002)
In short: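 Fluorescence from capillary electrophoresis of labelled RT-PCR reporter fragments gives the signal; DMSO sets baseline. Cells: HepG2 transiently carrying GAL4-UAS reporter units plus chimeric nuclear receptor-Gal4 proteins, exposed to chemicals for 24 h.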

[2] = target: Peroxisome proliferator-activated receptor gamma (Homo sapiens) (UniProt P37231); experiment: ATG_PPARg_TRANS: Attagene TRANS-FACTORIAL HepG2 Assay for human Peroxisome Proliferator-activated Receptor-gamma (PPARg) (AID 2283007)
In short: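 Gain-of-signal endpoint relative to DMSO, derived from reporter mRNA levels quantified by RT-PCR and capillary electrophoresis. Cells were HepG2 transiently expressing a chimeric NR-Gal4 construct with GAL4-UAS reporters, exposed to chemicals for 24 h.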

[3] = target: Nuclear receptor subfamily 1 group I member 2 (Homo sapiens) (UniProt O75469); experiment: ATG_PXR_TRANS: Attagene TRANS-FACTORIAL HepG2 Assay for human Pregnane X Receptor (PXR) (AID 2283008)
In short: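 HepG2 transfected (FuGene 6) with GAL4-UAS reporter units + PXR-Gal4 chimera; dosed 24 h. Total RNA → oligo(dT) RT → PCR → 6-FAM primer extension → HpaI cut → CE. Gain-of-signal vs DMSO.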

[4] = target: human Retinoic Acid Receptor beta (RARb), RARB (gene 5915) (UniProt P10826); experiment: ATG_RARb_TRANS: Attagene TRANS-FACTORIAL HepG2 Assay for human Retinoic Acid Receptor beta (AID 2283004)
In short: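 HepG2 cells were transiently transfected with GAL4-UAS reporter units that report activity of exogenous chimeric NR-Gal4 proteins, then exposed to compound for 24 h. Reporter mRNA was quantified by RT-PCR with capillary electrophoresis fluorescence, as gain of signal over DMSO.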

[5] = target: Retinoic acid receptor alpha (Homo sapiens) (UniProt P10276); experiment: ATG_RARa_TRANS: Attagene TRANS-FACTORIAL HepG2 Assay for human Retinoic Acid Receptor alpha (RARa) (AID 2283005)
In short: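 HepG2 transiently transfected with multiplex GAL4-UAS reporter units including a human RARa–GAL4 chimera; 24 h compound exposure. Reporter mRNA quantified by RT-PCR, 6-FAM labeling and capillary electrophoresis; gain of signal versus DMSO.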

[6] = target: human Retinoic Acid Receptor gamma (RARg), RARG (gene 5916) (UniProt P13631); experiment: ATG_RARg_TRANS: Attagene TRANS-FACTORIAL HepG2 Assay for human Retinoic Acid Receptor gamma (RARg) (AID 2283009)
In short: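 Readout: reporter transcript levels via RT-PCR, 6-FAM primer-extension labelling, HpaI digestion and capillary electrophoresis. Cells: HepG2 carrying transfected RARg-GAL4 chimera plus UAS reporter set. Dosing 24 h; DMSO negative control.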

Chain of human Peroxisome Proliferator-activated Receptor delta (PPARd), PPARD (gene 5467) (Q03181 whole entry, looked up, the tested form may be a part): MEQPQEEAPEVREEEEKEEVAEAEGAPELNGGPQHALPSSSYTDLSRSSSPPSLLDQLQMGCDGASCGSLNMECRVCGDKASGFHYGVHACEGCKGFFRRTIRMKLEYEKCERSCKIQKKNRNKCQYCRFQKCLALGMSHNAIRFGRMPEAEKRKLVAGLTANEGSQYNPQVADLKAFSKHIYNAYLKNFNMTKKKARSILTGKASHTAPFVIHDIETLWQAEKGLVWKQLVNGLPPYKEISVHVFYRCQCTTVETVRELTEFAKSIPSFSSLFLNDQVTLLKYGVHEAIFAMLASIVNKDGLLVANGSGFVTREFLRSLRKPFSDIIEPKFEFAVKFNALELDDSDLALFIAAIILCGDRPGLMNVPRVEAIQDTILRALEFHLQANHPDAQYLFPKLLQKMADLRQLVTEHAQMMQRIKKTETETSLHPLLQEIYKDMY
Chain of Nuclear receptor subfamily 1 group I member 2 (Homo sapiens) (O75469 whole entry, looked up, the tested form may be a part): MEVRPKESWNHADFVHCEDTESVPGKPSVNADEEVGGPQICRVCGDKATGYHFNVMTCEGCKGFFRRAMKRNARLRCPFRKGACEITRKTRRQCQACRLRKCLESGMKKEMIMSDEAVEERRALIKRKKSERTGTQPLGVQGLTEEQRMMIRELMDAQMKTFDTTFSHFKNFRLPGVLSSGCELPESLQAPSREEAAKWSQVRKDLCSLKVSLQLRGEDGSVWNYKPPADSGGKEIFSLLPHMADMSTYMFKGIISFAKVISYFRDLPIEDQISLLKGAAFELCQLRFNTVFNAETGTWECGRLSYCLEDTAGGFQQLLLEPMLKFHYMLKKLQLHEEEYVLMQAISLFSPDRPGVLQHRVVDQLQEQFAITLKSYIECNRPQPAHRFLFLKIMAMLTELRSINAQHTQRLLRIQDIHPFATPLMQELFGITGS
Chain of Peroxisome proliferator-activated receptor gamma (Homo sapiens) (P37231 whole entry, looked up, the tested form may be a part): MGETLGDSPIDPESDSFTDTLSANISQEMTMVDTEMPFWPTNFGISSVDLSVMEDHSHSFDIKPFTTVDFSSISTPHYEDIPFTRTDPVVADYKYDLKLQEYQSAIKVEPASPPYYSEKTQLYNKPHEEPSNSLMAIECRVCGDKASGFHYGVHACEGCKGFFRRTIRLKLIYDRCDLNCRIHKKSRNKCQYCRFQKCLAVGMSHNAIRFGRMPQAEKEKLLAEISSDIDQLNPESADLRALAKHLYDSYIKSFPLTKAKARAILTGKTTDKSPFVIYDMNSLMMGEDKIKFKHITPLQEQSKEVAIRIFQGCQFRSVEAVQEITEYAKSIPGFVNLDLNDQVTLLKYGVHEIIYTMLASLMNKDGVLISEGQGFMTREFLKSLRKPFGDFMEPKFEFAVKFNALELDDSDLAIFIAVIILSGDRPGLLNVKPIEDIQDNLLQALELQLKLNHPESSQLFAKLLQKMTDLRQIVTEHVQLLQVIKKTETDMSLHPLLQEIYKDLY
Chain of human Retinoic Acid Receptor gamma (RARg), RARG (gene 5916) (P13631 whole entry, looked up, the tested form may be a part): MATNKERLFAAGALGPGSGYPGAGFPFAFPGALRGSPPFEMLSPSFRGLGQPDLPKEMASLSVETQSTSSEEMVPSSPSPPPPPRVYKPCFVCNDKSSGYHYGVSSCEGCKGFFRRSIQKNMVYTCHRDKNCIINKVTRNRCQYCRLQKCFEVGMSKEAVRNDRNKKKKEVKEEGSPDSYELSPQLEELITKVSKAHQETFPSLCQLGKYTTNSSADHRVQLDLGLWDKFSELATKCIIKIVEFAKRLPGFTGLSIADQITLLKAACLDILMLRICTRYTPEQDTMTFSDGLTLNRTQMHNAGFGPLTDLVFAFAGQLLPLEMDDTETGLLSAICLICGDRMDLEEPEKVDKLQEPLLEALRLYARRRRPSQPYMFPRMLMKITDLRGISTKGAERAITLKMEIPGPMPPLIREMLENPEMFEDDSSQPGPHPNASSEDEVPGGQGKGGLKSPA
Chain of human Retinoic Acid Receptor beta (RARb), RARB (gene 5915) (P10826 whole entry, looked up, the tested form may be a part): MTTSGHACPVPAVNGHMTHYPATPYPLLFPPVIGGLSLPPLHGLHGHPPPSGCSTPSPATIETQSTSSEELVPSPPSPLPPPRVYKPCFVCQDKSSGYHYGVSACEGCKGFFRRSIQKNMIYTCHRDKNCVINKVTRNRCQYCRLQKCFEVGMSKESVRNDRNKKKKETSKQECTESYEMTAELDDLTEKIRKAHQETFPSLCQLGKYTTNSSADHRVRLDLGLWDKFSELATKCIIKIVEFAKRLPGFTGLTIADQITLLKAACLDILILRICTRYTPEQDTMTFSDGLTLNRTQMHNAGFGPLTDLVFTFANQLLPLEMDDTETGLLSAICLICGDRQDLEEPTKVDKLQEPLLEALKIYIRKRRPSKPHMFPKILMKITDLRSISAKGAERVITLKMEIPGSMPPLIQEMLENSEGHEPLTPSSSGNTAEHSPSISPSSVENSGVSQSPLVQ
Chain of Retinoic acid receptor alpha (Homo sapiens) (P10276 whole entry, looked up, the tested form may be a part): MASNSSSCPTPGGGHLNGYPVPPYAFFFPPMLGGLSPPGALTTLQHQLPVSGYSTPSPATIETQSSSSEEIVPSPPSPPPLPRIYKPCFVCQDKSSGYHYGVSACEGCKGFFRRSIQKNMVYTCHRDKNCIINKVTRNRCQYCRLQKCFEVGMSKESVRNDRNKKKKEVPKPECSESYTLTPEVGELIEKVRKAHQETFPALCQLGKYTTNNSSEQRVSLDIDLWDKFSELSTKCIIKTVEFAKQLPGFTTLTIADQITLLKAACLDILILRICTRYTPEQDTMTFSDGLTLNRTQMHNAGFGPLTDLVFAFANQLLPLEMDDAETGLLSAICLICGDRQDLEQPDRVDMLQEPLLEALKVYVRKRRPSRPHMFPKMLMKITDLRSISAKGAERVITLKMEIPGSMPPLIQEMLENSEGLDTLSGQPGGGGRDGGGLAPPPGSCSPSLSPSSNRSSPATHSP

With `COc1ccccc1O` the outcome [1] was “inactive”, the outcome [2] was “inactive” and the outcome [3] was “inactive”.

`CCCCCCCCCCOC(=O)c1ccccc1C(=O)OCCCCCCCC` was tested, and the outcome [1] was “inactive”, the outcome [2] was “inactive” and the outcome [3] was “inactive”.

With `CC(C)C(=O)c1ccccc1` the outcome [4] was “inactive”, the outcome [5] was “inactive” and the outcome [3] was “inactive”. The outcome [6] was “inactive”.

`CC(=O)C1C(=O)C=C(C)OC1=O` (stereo not drawn) was tested, and the outcome [4] was “inactive”, the outcome [5] was “inactive” and the outcome [6] was “inactive”.

With `CC(CO)(CO)[N+](=O)[O-]` the outcome [1] was “inactive” and the outcome [3] was “inactive”.

`CCCCCCCOC(C)=O` was tested, and the outcome [1] was “inactive”, the outcome [2] was “inactive” and the outcome [3] was “inactive”.

`CC(=O)c1ccc(O)cc1` was tested, and the outcome [1] was “inactive”, the outcome [2] was “inactive” and the outcome [3] was “inactive”.

For `CC(C)(C)c1cc(CCC(=O)OCCSCCOC(=O)CCc2cc(C(C)(C)C)c(O)c(C(C)(C)C)c2)cc(C(C)(C)C)c1O`, the outcome [1] was “inactive” and the outcome [3] was “inactive”.
